Data reported in PubChem BioAssay (NCI).
This is part of a sample that, as a whole, favours compounds with a hit. Of some 83,000 tested, about 20% had one in any assay.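 Testing used 96-well plates and a 48-hour single-concentration exposure. Example: -40 means 40% of the starting cells died.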 Unmarked numbers belong to inactive results. Calls of active or inactive are those of the source. Rule for the calls: active = growth percent below 10; inactive = the rest.

Columns and labels:
Experiment in all cases: NCI-60 one-dose screen, 48 h (100 = growth as untreated, 0 = no growth, -100 = all killed)
Details in all cases: 10 µM unless noted
NCI-H23 lung = system: NCI-H23 lung
NCI-H226 lung = system: NCI-H226 lung
NCI-H322M lung = system: NCI-H322M lung
HOP-62 NSCLC = system: HOP-62 NSCLC
NCI-H460 lung = system: NCI-H460 lung
HOP-92 NSCLC = system: HOP-92 NSCLC
NCI-H522 lung = system: NCI-H522 lung
A549/ATCC NSCLC = system: A549/ATCC NSCLC
786-0 renal = system: 786-0 renal
COLO 205 colon = system: COLO 205 colon

SMILES	growth (NCI-H23 lung)	growth (NCI-H226 lung)	growth (NCI-H322M lung)	growth (HOP-62 NSCLC)	growth (NCI-H460 lung)	growth (HOP-92 NSCLC)	growth (NCI-H522 lung)	growth (A549/ATCC NSCLC)	growth (786-0 renal)	growth (COLO 205 colon)
O=C(Nc1cccc2ccccc12)NC1CC1	105%	99.9%	111%	89.8%	106%	99%	136%	103%	101%	107%
C=CCSc1nnc(NC(=O)CCl)s1	93.6%	88.8%	101%	109%	99.9%	112%	85.3%	95.2%	101%	122%
COc1ccccc1N1CCCCC1	102%	104%	108%	90.4%	109%	104%	93.8%	101%	95.8%	113%
CC(C)(Sc1cc(C(C)(C)C)c(OC(=O)CCCC(=O)O)c(C(C)(C)C)c1)Sc1cc(C(C)(C)C)c(OC(=O)CCCC(=O)O)c(C(C)(C)C)c1	29.5%	64.8%	49.5%	38%	9.34% (active)	73%	37.8%	21.4%	49.7%	58.4%
COc1cc2c(cc1OCCCN1CCN(CCCOc3cc4c(cc3OC)C(=O)N3CCC[C@H]3C=N4)CC1)C=CC(C)(C)O2	-58.5% (active)	-70.3% (active)	-80.7% (active)	-50.9% (active)	-94.8% (active)	-29.6% (active)	-80.5% (active)	-79.2% (active)	-97.1% (active)	-76.8% (active)
O=C(Nc1nc2ccc(C(=O)N3CCN(/C=C/c4ccccc4)CC3)cc2s1)c1ccc(NCCc2ccccc2)c([N+](=O)[O-])c1	51%	62.1%	82.8%	58.4%	16.5%	51.8%	48.3%	55.2%	69.7%	18.5%
COC(=O)Nc1nc2ccc(S(=O)c3ccccc3)cc2[nH]1 (stereo not given)	64.4%	92.9%	88%	99.4%	60.3%	75.5%	65.8%	57.7%	80.4%	67.5%
O=C(CSc1nc2ccc([N+](=O)[O-])cc2[nH]1)Nc1ccc([N+](=O)[O-])cc1	0.139% (active)	6.55% (active)	43.9%	36.2%	15.4%	-26.8% (active)	-3.09% (active)	24.4%	24.1%	21.4%
O=C(c1ccccc1)c1ccc(C2CCCCC2)cc1	95%	92.4%	99.7%	98.5%	97%	76.2%	88.9%	98%	90.1%	101%
Nc1nc(-c2ccc(Cl)cc2)nc2c1sc(=S)n2-c1ccccc1	48.8%	49.4%	45.7%	28.9%	9.12% (active)	-19.3% (active)	56.4%	23.9%	-52.9% (active)	64.4%
O=C1NC(=C(Cl)Cl)/C(=N\S(=O)(=O)NCc2ccccc2)N1	104%	99.2%	99.3%	102%	110%	107%	81.4%	94.1%	100%	121%
COc1ccc(C2=C(Br)C(=O)c3nc(C)ccc3C2=O)cc1	88.1%	83%	88.4%	86.8%	95.7%	78%	24%	98%	103%	0.376% (active)
O=C(/C=C/c1cccs1)Nc1ncc(Cc2ccccc2F)s1	47.5%	57.8%	37.9%	22.4%	12.9%	60%	6.23% (active)	29%	30.8%	4.7% (active)
COc1ccc2c(c1)N(CCO)C1=C(C(=O)OC1)C2c1cccc(F)c1 (stereo not given)	25.6%	45%	46.5%	36.9%	6.1% (active)	57.4%	6.05% (active)	16.1%	27.9%	-22.6% (active)
Oc1c(I)cc(I)cc1CNCc1ccccn1	52.4%	62.5%	40.1%	28.3%	19.9%	63.2%	4.61% (active)	23.6%	36.1%	74.1%
COc1ccc(/C=C(\C#N)n2nnc3cc(F)c(F)cc32)cc1	74.7%	101%	72.6%	49.6%	87.8%	72.3%	12.7%	51.7%	60.8%	38.2%
COCCOc1cc2ncnc(N3CCN(c4cc(S(C)(=O)=O)c(C)cc4Cl)CC3)c2cc1OCCOC	81.9%	81.4%	105%	100%	102%	53.3%	90.6%	90.6%	105%	97.1%
CC(C)(C)[Si](C)(C)OC1[C@@H](CNC(=O)NC(=O)NC(N)=O)O[C@@H](n2cnc3c(NC(=O)Nc4ccccc4)ncnc32)[C@H]1O[Si](C)(C)C(C)(C)C (stereo not given in full)	75.4%	69.4%	87.1%	71%	27.4%	92%	43.3%	44.1%	90.9%	54.3%
O=C(/C=C(/C=C/c1ccc2[nH]ccc2c1)OB(F)F)/C=C/c1ccc2[nH]ccc2c1	-26.6% (active)	-59.5% (active)	27.5%	-16.5% (active)	0.421% (active)	4.49% (active)	-68.5% (active)	-53.6% (active)	-57.1% (active)	-38.4% (active)
CC1=NC2=Nn3c(c4cnn(-c5ccccc5)c4n/c3=N\N)NN2C(c2ccccc2)=C1	87.5%	90.7%	87.6%	96.1%	88.5%	74.3%	89%	96%	104%	107%
COC(=O)c1cc(N=C2NC(=O)/C(=C/C=C/c3ccccc3)S2)ccc1O	37.2%	37.5%	47.2%	44.5%	12.1%	34.3%	19.4%	30.8%	20.4%	9.95% (active)
Cc1ccc(/C=C2\COc3ccc(O)cc3C2=O)cc1	94.7%	97.3%	99.6%	103%	100%	97.4%	4.44% (active)	89.7%	86.7%	94.3%
O=c1c2cnn(-c3ccccc3)c2n2c(CN3CCOCC3)nnc2n1-c1ccccc1	108%	104%	108%	78.1%	102%	81.3%	41.2%	76.9%	92.6%	96.5%
Cc1ccccc1/C=C/C(=O)c1cccc(OCCCCOc2cccc(C(=O)/C=C/c3ccccc3C)c2)c1	94.6%	91.7%	92.1%	102%	98.1%	93.6%	85.8%	84.2%	96.4%	106%
C=C1CC[C@@H]2[C@](C)(COC(C)=O)[C@H](OC(C)=O)CC[C@@]2(C)[C@@H]1CC(Nc1ccc(S(=O)(=O)Nc2ncccn2)cc1)C1=CCOC1=O (stereo not given in full)	29.6%	-16.6% (active)	50.9%	126%	18.1%	56.3%	-67.7% (active)	44.7%	-10.1% (active)	-12.1% (active)
